According to PubChem BioAssay AID1159580 (chemical genetic matrix, 2015):
In all, about 5,500 compounds went through this assay and about 2,000 (36%) were called active. About 18% were inconclusive and are not listed. No stated cut-off is given here; in the data, active means normalized growth mostly below about 0.91 (no sharp cut-off); inconclusive means no clear call, values can overlap the other calls; inactive means mostly above about 0.92. The list shows a part of the results.

Assay: chemical genetic growth profiling, strain panel (AID 1159580);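 further: tested at 20 µM; growth read once vehicle control cultures reached saturation at 30 °C; 1 = growth at the plate median or of vehicle wells; lower values mean less growth of the strain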
Conditions: S. cerevisiae deletion strains, growth OD
[1] = locus YAL040C, strain CLN3, hits give low values
[2] = locus YCL061C, strain MRC1 (second series), hits give low values
[3] = locus YDR150W, strain NUM1, hits give low values
[4] = locus YDR363W, strain ESC2, hits give low values
[5] = locus YER002W, strain NOP16, hits give low values
[6] = locus YGR078C, strain PAC10, hits give low values
[7] = locus YNL128W, strain TEP1, hits give low values
[8] = locus YNL153C, strain GIM3, hits give low values
[9] = locus YNL175C, strain NOP13, hits give low values
[10] = locus YNL197C, strain WHI3, hits give low values
[11] = locus YNL224C, strain SQS1, hits give low values
[12] = locus YOR083W, strain WHI5 (second series), hits give low values
[13] = locus YPL241C, strain CIN2, hits give low values

Measured: normalized growth

CNCC[C@H](Oc1ccc(C(F)(F)F)cc1)c1ccccc1
inactive: [1] 0.981 | [2] 0.985 | [3] 0.993 | [4] 1.01 | [5] 1.01 | [6] 0.969 | locus YMR263W, strain SAP30, hits give low values 0.997 | [7] 1.01 | [8] 0.886 | [9] 1 | [10] 0.988 | [11] 1 | [12] 0.874 | [13] 0.982

CNCC[C@@H](Oc1ccc(C(F)(F)F)cc1)c1ccccc1
inactive: [1] 1.04 | [2] 0.977 | [3] 0.998 | [4] 0.943 | [5] 0.993 | [6] 1.01 | locus YJR075W, strain HOC1, hits give low values 0.982 | locus YMR307W, strain GAS1, hits give low values 0.999 | [7] 1.03 | [8] 1.01 | [9] 1.04 | [10] 1.01 | [11] 1.02 | locus YNL322C, strain KRE1, hits give low values 0.963 | [12] 1.01 | locus YPL055C, strain LGE1, hits give low values 0.975 | [13] 0.978
